Data on 91 molecules can be found in PubChem BioAssay AID504408 (Broad Institute, 2011).

Hit rate of the full screen: of about 300,000 compounds, about 5,200 (1.7%) were called active. Only a selection was taken, and actives are over-represented in it overall. Values without a mark were called inactive.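 How the source made its calls: active means mean replicate activation of at least 50% with a set share of replicates each reaching 50%; inconclusive means only one of those two conditions met; inactive means mean below 50% and too few replicates reaching it.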

The nature of this assay: HSF-1 activators, primary screen, NIH3T3-HGL cells, MG132 stress, luminescence, single point (AID 504408).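 Further: 0% = median of the neutral control wells and 100% = twice that signal.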 The settings on record: NIH3T3-HGL HSF-1 luciferase reporter, MG132, 8 h; at 9 µM; stronger effect = higher value; 100% = twice DMSO control signal.
In the case of `COc1cccc(CNC(=O)C(=O)NCCC2CCCCN2S(=O)(=O)c2ccc(C)cc2)c1` (stereo unspecified), the activation is -8.41%.
As for `Cc1cccc(NC(=O)c2sc(-c3ccccc3)nc2-c2ccc([N+](=O)[O-])cc2)c1`, the figure is -61.8%; as for `Cc1nn(-c2ccccc2)c(Cl)c1/C=C/C(=O)c1ccc(O)cc1`, 76.9% (active).
`Cc1ccc(S(=O)(=O)c2nnn3c2nc(N2CCN(c4ccccn4)CC2)c2ccccc23)cc1`: the activation is 30.6%.
As for `CC1CCN(c2ccc(-c3ccc(NC(=O)c4ccco4)cc3)nn2)CC1`, the figure is -39.2%; as for `COc1ccc(-c2csc(-c3cccs3)n2)cc1OC`, 19.1%.
As for `COc1ccc(C2CC(c3cccs3)=NN2c2nc(C)c(C(C)=O)s2)cc1OC` (stereo unspecified), the figure is 149% (active); as for `CC(=O)Nc1ccc(C(=O)Nc2cccc(S(=O)(=O)NC3=NCCC3)c2)cc1`, -9.72%.
The value for `Cc1ccc2nc(-c3ccc(SCC(=O)Nc4cc(C)on4)nc3)[nH]c2c1` was 55.5% (active); that for `CN(N)c1nc(N2CCCC2)nc(N2CCCC2)n1` was -5.13%; that for `O=C(CC1SC(N2CCCC2)=NC1=O)Nc1ccc(C(=O)NCCc2ccc(F)cc2)cc1` (stereo unspecified) was -12%.
Consider `c1ccc2[nH]c(-c3nc4ccccc4[nH]3)nc2c1`, for which the activation was 77.8% (active).
The value for `O=C(CCC(=O)OCc1ccc(Cl)cc1)Nc1ccccc1` was 10.6%; that for `O=C(O)c1cccc(S(=O)(=O)Nc2ccc(O)cc2Sc2nc3ccccc3s2)c1` was 1.08%; that for `CC(C)c1cc(C(=O)N/N=C/C(Br)=C/c2ccccc2)n[nH]1` was 40.2%.
The value for `O=C(Nc1cccc([N+](=O)[O-])c1)Nc1ccc(Cl)cn1` was -5.81%; that for `O=C(Nc1ccccc1)Nc1nc2ccccc2s1` was 61.1% (active).
`O=C1CCCC(O)=C1C=NCCc1ccccc1`: the activation was 21%.
Turning to `CCCN(CC(=O)Nc1ccccc1OC)C(=O)CCC(=O)c1ccc(F)cc1`, the activation is -3.54%.
The value for `OC(c1nc2ccccc2[nH]1)C(O)C(O)C(O)c1nc2ccccc2[nH]1` (stereo unspecified) was 1.21%.
The value for `Cn1cc([N+](=O)[O-])c(C(=O)Nc2cnn(Cc3ccc(F)cc3)c2)n1` was 65.1% (active); that for `Cc1cc(C)c2nc(NC(=O)C3CCCO3)sc2c1` (stereo unspecified) was 61.5% (active).
`O=C(c1ccc(Cl)s1)N(Cc1nnc(-c2ccccc2Cl)o1)C1CC1`: the activation is 19.5%.
Turning to `Cc1cccc(N2C(=O)SC(N(CC(=O)O)c3cccc(C)c3)C2=O)c1` (stereo unspecified), the activation was 17.2%.
The value for `CCN(CC)S(=O)(=O)c1ccc(-c2cn3ccc(C)cc3n2)cc1` was 58.1% (active); that for `O=C(NC(=S)N1CCCCC1c1cccnc1)c1ccccc1` (stereo unspecified) was 4.49%; that for `CC(OC(=O)c1ccc(S(=O)(=O)N2CCOCC2)cc1)c1ccccc1` (stereo unspecified) was 13.9%.
`CCOC(=O)c1sc(-c2cccc([N+](=O)[O-])c2)cc1N`: the activation is 24.4%.
On to `Cc1ccccc1Nc1nc(N)nc(CSc2ccccc2)n1`, for which the activation was 118% (active).
`CCCCC(=O)Nc1cc(C)c2c(=O)oc3ccccc3c2n1`: the activation was 6.46%.
Turning to `Cc1cc(Nc2ccc(Br)cc2)nc2ccccc12`, the activation is 0.857%.
The value for `COc1ccc(C)cc1NC(=O)CSc1nnc2ccc(-c3ccccn3)nn12` was -10.8%.
The value for `O=C(/C=C/NCc1ccc(F)cc1)c1ccccc1` was 57.4% (active); that for `CCC(c1nnnn1Cc1ccco1)N(CCc1ccccc1)Cc1cc2ccc(OC)cc2[nH]c1=O` (stereo unspecified) was 9.84%; that for `Cc1ccc(C)c(OCCC(=O)OCC(=O)c2ccc3c(c2)NC(=O)CO3)c1` was -12.3%.
Take `CC(OC(=O)CCCc1c[nH]c2ccccc12)C(=O)Nc1ccc(S(N)(=O)=O)cc1` (stereo unspecified): the activation was 8.99%.
As for `COc1ccc(/C=N/NC(=O)c2cc(-c3cccc(C)c3)nc3ccccc23)cc1O`, the figure is 11.4%; as for `Nc1cc(N)nc(SCc2ccc(Cl)cc2)n1`, -15.7%.
The value for `O=C(Nc1ccc(N2CCCCC2)cc1)c1cc(S(=O)(=O)N2CCOCC2)ccc1F` was 12.6%; that for `CCOC(=O)c1ccc(Nc2cc3ccccc3c(=O)[nH]2)cc1` was -14.6%; that for `COc1ccc(-c2cc(C(=O)NCCCn3ccnc3)no2)cc1` was -2.3%.
With `Cc1ccc(NC(=O)CSc2nc(=O)n(CCN(C)C)c3c2CCCC3)c(C)c1`, the activation was -10.7%.
Consider `CN(C)CCn1c2c(c(SCC(=O)NCc3ccccc3)nc1=O)CCC2`, for which the activation is 4.29%.
As for `Cc1ccc(S(=O)(=O)CCC(=O)OCC(=O)N(C)C2CCS(=O)(=O)C2)cc1` (stereo unspecified), the activation was 2.33%.
The value for `COC(=O)[C@@]12CCCN1[C@H](c1ccc(-c3ccc(F)cc3)c(OC)c1)[C@H]1C(=O)N(C)C(=O)[C@H]12` was 42.9%; that for `COc1ccc(F)cc1S(=O)(=O)Nc1ccc2c(c1)OCO2` was 53.7% (active).
For `COc1ccc(C(C(=O)NCC2CCCO2)N(C(=O)Cn2nnc3ccccc32)c2ccc(NC(C)=O)cc2)cc1OC` (stereo unspecified), the activation was 84% (active).
The value for `Cc1csc2nc(O)c(C(=O)NCCN3CCOCC3)c(=O)n12` was -6.85%; that for `Cc1csc(NC(=S)Nc2cccc(Cl)c2)n1` was 58.4% (active).
As for `Cc1ccc(C(=O)Nc2nc3ccc(Cl)cc3s2)o1`, the figure is 44.3%; as for `O=C(OCCOCn1cc(Br)c(=O)[nH]c1=O)c1ccccc1`, -0.69%; as for `CC1(c2ccccc2)NC(=O)N(CC(=O)Nc2cc(Cl)ccc2N2CCOCC2)C1=O` (stereo unspecified), -13.3%.
As for `CCN(CC(=O)Nc1c(F)cccc1F)C(=O)c1ccc(S(=O)(=O)N2CCCCC2)cc1`, the figure is -12.7%.
For the molecule `CC(=O)NCCc1nc2cc(NC(=O)c3ccccc3)ccc2n1C`, the activation is -16.5%.
The value for `O=C(CSc1nnc(-c2ccccc2O)o1)NC1CCCCC1` was -7.41%; that for `COc1ccccc1C(=O)Nc1ccc(NC(=O)c2ccco2)c(C)c1` was -0.874%; that for `O=C(/C=C/c1ccc([N+](=O)[O-])o1)NNC(=O)c1ccc(F)cc1` was 71.3% (active).
The value for `COc1ccc(-c2cnc(SCCNC(=O)c3ccc4c(c3)OCO4)[nH]2)cc1` was 9.08%; that for `Cc1ccc(SCC(=O)Nc2nncs2)cc1` was -2.82%; that for `CC1CCC(NC(=O)C2c3ccccc3C(=O)N2Cc2ccc3c(c2)OCO3)CC1` (stereo unspecified) was -8.55%.
As for `O=C(Cc1ccccc1)NCc1ccc(F)cc1`, the figure is 20.9%.
As to `Cc1cc(C)n2nc(C(=O)OC(C)C(=O)c3cc(C)c(C)cc3C)nc2n1` (stereo unspecified), the activation was 4.08%.
The value for `COc1ccccc1CCC(=O)OCC(=O)N1CCN(S(=O)(=O)c2ccc(C)cc2C)CC1` was 25.7%.
As for `c1cnc(Nc2nc(-c3ccc4ccccc4c3)cs2)nc1`, the figure is 38.8%; as for `O=C(NCCc1ccco1)C(=O)NCCC1CCCCN1S(=O)(=O)c1ccccc1` (stereo unspecified), 3.12%.
As for `COc1ccccc1CCNC(=O)C(=O)NCCC1CCCCN1S(=O)(=O)c1cccs1` (stereo unspecified), the figure is 18%; as for `Cc1ccc2nc(SCC(=O)Nc3cccc4ccccc34)nc(=O)n2c1`, 16.2%; as for `Cc1cc(N/C=C\C(=O)c2ccc(Cl)c(Cl)c2)no1`, 54.6% (active).
`COc1ccc(OCCCON2C(=O)c3ccccc3C2=O)cc1`: the activation was 3.41%.
The value for `O=C(CSc1cccc2cccnc12)N/N=C/c1cccnc1` was 161% (active).
The value for `CC(C)Oc1ccc(S(=O)(=O)N2CCOCC2)cc1NC(=O)C1CSC2(C)CCC(=O)N12` (stereo unspecified) was 0.413%; that for `Cc1ccsc1C(=O)N/N=C/c1ccc([N+](=O)[O-])cc1` was 59% (active).
As for `CCOC(=O)c1c(C)nc2c(c1C)c(=O)oc1ccccc12`, the figure is 36.6%; as for `O=C(NCCc1c[nH]c2ccccc12)c1cccc(Br)c1`, 7.52%; as for `CCn1c2ccccc2c2cc(NC(=O)CNC)ccc21`, -4.5%.
For the molecule `CCCCn1c(N)c(N(CCOC)C(=O)COc2c(C)cccc2C)c(=O)[nH]c1=O`, the activation was -3.47%.
The value for `COc1cc(C(=O)OCc2ccc([N+](=O)[O-])cc2)cc(OC)c1OC` was 12.4%.
As for `CCCn1c(CCNc2nc(-c3ccc(OC)cc3)cs2)nc2ccccc21`, the figure is 3.73%.
Consider `O=C(Nc1ccccc1N1CCOCC1)c1csc2c1CCCC2`, for which the activation is 6.54%.
The value for `CCOC(=O)C(C)n1cnc2sc(C)c(C)c2c1=O` (stereo unspecified) was 6.07%; that for `O=C(NNC(=O)c1ccco1)Nc1ccccc1` was 12.4%; that for `Cc1cc(C)nc(S/C=C/C(=O)c2ccccc2)n1` was 111% (active).
The value for `Cc1cccc(C(=O)NCc2nnc(SC(C)C(=O)Nc3nnc(C)s3)n2C)c1` (stereo unspecified) was -1.45%.
The value for `N[C@@H](Cc1ccccc1)C(=O)N1CCOCC1` was -19.9%; that for `COc1ccc(/C=N/NC(=O)c2cccc(C(F)(F)F)c2)cc1` was 0.104%.
Turning to `CN(CC(=O)NNC(=O)CNC(=O)c1ccccc1Cl)S(=O)(=O)c1ccc(Cl)cc1`, the activation is -6.99%.
The value for `C1=C(CCNc2ncnc3c2cnn3-c2ccccc2)CCCC1` was 61.4% (active); that for `O=C(NCCNc1ccc([N+](=O)[O-])cc1Cl)c1ccccc1F` was 18.7%.
For the molecule `Cc1cc(NC(=O)CSC2=NS(=O)(=O)c3cc(Cl)ccc3N2)no1`, the activation is 1.14%.
The value for `CC1(C)O[C@H]2CC(=O)OCC23[C@H]2CC[C@@]4(C)[C@H](c5ccoc5)OC(=O)[C@H]5O[C@]54[C@]2(C)C(=O)C[C@@H]13` (stereo partly specified) was 0.574%.
For the molecule `CCc1ccc(C2C(C#N)=C(N)Oc3n[nH]c(CC(=O)OC)c32)cc1` (stereo unspecified), the activation is 3.08%.
